Assay outcomes (PubChem BioAssay)
FBPA coupling cs – inhibits coupling enzyme system, counter-screen for aldolase hits | coupling enzyme system counterscreen, AmpLite Red fluorescence | activity change, negative = inhibition, % at 58.2 µM, hits read low | 290,000 tested, 0.67% active | AID 2472; in the data active = activity change below about -30%
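Fluorescence at 525 nm excitation and 598 nm emission measured inhibition of the coupled detection system without aldolase. Compounds (at 57.5 uM final) were preincubated 10 min at room temperature with coupling enzyme reagent before a 20 min substrate/AmpLite Red step.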
VP16 counter – Gal4-VP16 reporter inhibition counter-screen. Drosophila S2 Gal4-VP16 UAS-luciferase, luminescence, 20 h. Potency, µM (highest dose often 53.6 µM), inactives show top-dose activity, negative = inhibition, hits mostly inhibitors. 310,000 tested, 3.5% active. AID 2546;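 note: Gal4-VP16 expression switched on by copper sulfate through the metallothionein promoter; potency is the fitted concentration of half-maximal effect; nearly all actives have a fitted effect of over 50% in size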
RORg inh – blocks mouse ROR gamma transcriptional activity | P51450 | Drosophila S2 Gal4-RORgamma UAS-luciferase reporter, 20 h | Potency, µM (highest dose often 53.6 µM), for inactives: at the top dose activity change, negative = inhibition, hits mostly inhibitors | 310,000 tested, 5.4% active | AID 2551; note: potency is the fitted concentration of half-maximal effect; nearly all actives have a fitted effect of over 60% in size
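Using a luciferase readout, inhibitors were identified by reduced reporter activity in Drosophila cells coexpressing a copper-inducible Gal4–ROR gamma fusion and UAS-driven Photinus luciferase, incubated 20 hr after 700 uM copper sulfate.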
TSHR antagonist – human thyrotropin receptor antagonism; P16473; TSHR-expressing cells, TSH-stimulated cAMP HTRF, 2 h; stronger effect = lower value; activity change, negative = inhibition, % at 11.5 µM; 330,000 tested, 0.2% active;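 active = activity change below a set negative limit, meaning inhibition stronger than a set level, cut at about -70% in these data; inconclusive = activity change between two set negative limits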
Target sequence (P16473 whole entry, looked up): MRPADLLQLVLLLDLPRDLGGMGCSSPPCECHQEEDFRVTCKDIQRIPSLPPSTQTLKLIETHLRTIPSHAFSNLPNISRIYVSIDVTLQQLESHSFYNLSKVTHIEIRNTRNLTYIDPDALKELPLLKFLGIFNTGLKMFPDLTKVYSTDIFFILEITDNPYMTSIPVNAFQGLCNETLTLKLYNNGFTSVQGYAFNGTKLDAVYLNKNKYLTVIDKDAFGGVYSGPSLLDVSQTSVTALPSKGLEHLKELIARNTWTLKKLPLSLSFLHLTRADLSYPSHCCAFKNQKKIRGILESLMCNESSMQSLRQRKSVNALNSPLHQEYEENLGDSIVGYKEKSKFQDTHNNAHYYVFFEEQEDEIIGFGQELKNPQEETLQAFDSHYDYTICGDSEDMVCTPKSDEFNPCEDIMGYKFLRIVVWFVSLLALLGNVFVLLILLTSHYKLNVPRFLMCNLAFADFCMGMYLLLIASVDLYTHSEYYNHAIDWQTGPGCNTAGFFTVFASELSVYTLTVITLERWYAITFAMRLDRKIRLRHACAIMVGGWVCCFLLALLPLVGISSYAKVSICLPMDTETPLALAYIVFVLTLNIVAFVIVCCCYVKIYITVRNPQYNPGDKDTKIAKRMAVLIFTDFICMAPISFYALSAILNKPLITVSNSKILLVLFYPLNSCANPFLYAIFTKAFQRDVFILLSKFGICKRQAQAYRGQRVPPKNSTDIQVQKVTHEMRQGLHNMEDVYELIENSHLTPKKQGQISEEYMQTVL
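Read-out is FRET at 665 nm (cryptate excitation 337 nm) from a cryptate-tagged anti-cAMP antibody, competed by cell cAMP against cAMP-d2. Compounds are tested on freshly harvested TSHR cells challenged with 4nM TSH (EC80) for 2 hours at 37 deg C.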
ELG1 DNA repair – inhibitors of ELG1-dependent DNA repair in HEK293T cells; Potency, µM (highest dose often 46.1 µM), inactives show at the highest dose activity change, negative = inhibition, usual class: inhibitors; HEK293T ELG1-luciferase reporter, luminescence, 16 h; DNA damage induced by 5-fluorouridine; 330,000 tested, 2.3% active; AID 504467; note: potency is the fitted concentration of half-maximal effect; nearly all actives have a fitted effect of over 55% in size
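HEK293T cells expressing luciferase-tagged ELG1 (2,000/well) received 5-Fluorouridine plus compound or DMSO for 16 hr at 37 °C. Luciferase was read by ONE-Glo luminescence after 30 min at room temperature.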
* hit, by the source's call; u = inconclusive; x = no result given; [ ] = another dose, or the depositor's remark. Hits are enriched below; roughly 8% of the tested compounds scored in any of these assays. Unless noted, calls come from the whole dose curve; as a rule, active = well fitted curve in the direction sought with a large enough effect; inconclusive = small, poorly fitted or top-dose-only effect, or another doubt; inactive = no such curve, though single readings can be large; an effect the other way counts as inactive or inconclusive. % is set by controls: 0 for no effect and ±100 for the full control effect.

SMILES	FBPA coupling cs	VP16 counter	RORg inh	TSHR antagonist	ELG1 DNA repair
CCOc1ccc(S(=O)(=O)Nc2ccc3c(c2)OCO3)cc1	2	-18%	u	-2	3%
O=C(O)c1cc(N/N=C/c2ccc3c(c2)OCCO3)ccc1Cl	0	11µM*	u	-7	u
O=C(COC(=O)CC(c1ccccc1)c1ccccc1)NCc1ccc(Cl)cc1	0	20µM*	0%	19	16µM*
COc1cc(OC)cc(C(=O)NC(C(=O)NNC(=O)c2ccc(C)cc2)C(C)C)c1 (stereo unspecified)	x	x	x	-9	-4%
COC(=O)c1c(OC)cc2c(c1C)Oc1c(Cl)c(OC(C)=O)c(Cl)c(C)c1C(=O)O2	3	5%	13%	x	x
Cc1[nH]c2ccc(Br)cc2c(=S)c1C/C=C/Cl	1	-17%	7.9µM*	-6	u
CCOC(=O)C(C(=O)OCC)C(C(=O)OCC)N1CCOCC1 (stereo unspecified)	3	5.6µM*	0%	20	u
COc1ccc(Nc2nc(N3CCOCC3)nc(N3CCOCC3)n2)cc1Cl	0	-20%	u	3	5.6µM*
CCN(CC)S(=O)(=O)c1ccc(NC(=S)Nc2ccccc2)cc1	0	1%	-19%	-1	3%
NS(=O)(=O)c1ccc(CCNC(=O)c2ccc(C#CC3(O)CCCCC3)cc2)cc1	0	-21%	20%	-13	6.5µM*
Cc1ccnc(NC(=O)C2CCN(S(=O)(=O)c3ccc4c(c3)CC(C)N4C(=O)C3CCC3)CC2)c1 (stereo unspecified)	3	6%	u	-12	9.2µM*
O=C(c1cccc(S(=O)(=O)N2CCCc3ccccc32)c1)N1CCN(c2ccccc2)CC1	x	x	x	-14	u
COc1ccc(NC(=O)N(Cc2cc3cc(OC)c(OC)cc3[nH]c2=O)CC2CCCO2)cc1 (stereo unspecified)	0	2%	22%	-8	u
CCc1ccc(NC(=O)C[n+]2cc(-c3ccc(C)cc3)n3c2CCC3)cc1	-1	-15%	20%	-1	12µM*
CCCCN(C)CCn1c(=S)[nH]c2cc(OCC)c(OCC)cc2c1=O	0	u	11µM*	11	30%
O=S1(=O)N=C(N2CCOCC2)c2ccccc21	-2	-1%	2%[10 µM]	-7	-8%
COc1ccc(-c2cn[nH]c2-c2ccc(OCc3ccc([N+](=O)[O-])cc3)cc2O)cc1OC	-8	u	u	u	u
COc1ccc(-c2cc(-c3nnc(COC(=O)c4ccc(O)cc4)o3)c3ccccc3n2)cc1OC	-1	-9%	26%	-9	u
Cc1cc(Cl)ccc1OCCCC(=O)N/N=C/c1cccc([N+](=O)[O-])c1	-36*	-18%	11%[10 µM]	-10	-4%
CC(C)N=C1NN=C(c2ccc(F)cc2)CS1	-2	u	7.1µM*	5	u
COc1cc2c(cc1OC)C(C)N(C(=O)c1cccs1)CC2 (stereo unspecified)	2	-19%[10 µM]	-16%	3	u
N[C@@H](C(=O)O)c1ccc(C(=O)O)cc1	2	4%	-4%	x	x
O=C(Nc1ccccc1)Nc1sccc1-c1nc2ccccc2s1	-10	4%	7.9µM*	-10	-9%
CCCN1CCN(C(=O)C2CCCN(c3ncnc4c3nc3n4CCCCC3)C2)CC1 (stereo unspecified)	x	-10%	-21%	1	9%
O=C1C(=O)N(CNc2cccnc2)c2ccccc21	-37*	u	-5%	19	6%
SMILES	FBPA coupling cs	VP16 counter	RORg inh	TSHR antagonist	ELG1 DNA repair
Cn1c(/C(C#N)=C(\O)c2ccc(Br)s2)nc2ccccc21	-5	u	3.5µM*	-6	u
Cc1nnc(NC(=O)c2nc(S(=O)(=O)Cc3ccccc3C)ncc2Cl)s1	1	0.71µM*	3.5µM*	-28	21µM*
CC(C)OC(=O)/C(=C\c1ccc2c(c1)c1ccccc1n2C)NC(=O)c1ccccc1	1	u	27%	-5	u
O=C(/C=C/c1ccccc1Cl)Nc1cccc(O)c1	-5	2.5µM*	0.32µM*	-23	u
COc1cc(C(=O)OC(C)CN2C(C)CCCC2C)cc(OC)c1OC (stereo unspecified)	-1	-1%	-19%	6	10%
N#C/C(=C(/O)c1ccc([N+](=O)[O-])cc1)c1nnc2n1CCCCC2	1	u	18µM*	13	-18%
Cc1csc(=Nc2cccnc2)n1CC1CCCCC1	5	-6%	u	-7	u
Cc1cc(NC(=O)CCCN2C(=O)/C(=C\c3cccs3)SC2=S)no1	0	13µM*	-44%	10	28%
